Experimental data from PMC4336329 (PLoS ONE, 2015).
Among all 310,000 compounds or so, about 14,000 (4.5%) showed an effect of 50% or more. The effect is printed as a negative number. The list comes from a sample in which strong results are over-represented; it also holds similar structures and randomly drawn compounds.

target: human ether-à-go-go-related gene (hERG) potassium channel (human, UniProt Q12809); assay: primary screen, population patch clamp on CHO cells stably expressing hERG; higher = less effect of the substance
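Note: peak tail current of the secondary pulse compared with the same well before compound.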

human ether-à-go-go-related gene (hERG) potassium channel, sequence (Q12809 whole entry, looked up): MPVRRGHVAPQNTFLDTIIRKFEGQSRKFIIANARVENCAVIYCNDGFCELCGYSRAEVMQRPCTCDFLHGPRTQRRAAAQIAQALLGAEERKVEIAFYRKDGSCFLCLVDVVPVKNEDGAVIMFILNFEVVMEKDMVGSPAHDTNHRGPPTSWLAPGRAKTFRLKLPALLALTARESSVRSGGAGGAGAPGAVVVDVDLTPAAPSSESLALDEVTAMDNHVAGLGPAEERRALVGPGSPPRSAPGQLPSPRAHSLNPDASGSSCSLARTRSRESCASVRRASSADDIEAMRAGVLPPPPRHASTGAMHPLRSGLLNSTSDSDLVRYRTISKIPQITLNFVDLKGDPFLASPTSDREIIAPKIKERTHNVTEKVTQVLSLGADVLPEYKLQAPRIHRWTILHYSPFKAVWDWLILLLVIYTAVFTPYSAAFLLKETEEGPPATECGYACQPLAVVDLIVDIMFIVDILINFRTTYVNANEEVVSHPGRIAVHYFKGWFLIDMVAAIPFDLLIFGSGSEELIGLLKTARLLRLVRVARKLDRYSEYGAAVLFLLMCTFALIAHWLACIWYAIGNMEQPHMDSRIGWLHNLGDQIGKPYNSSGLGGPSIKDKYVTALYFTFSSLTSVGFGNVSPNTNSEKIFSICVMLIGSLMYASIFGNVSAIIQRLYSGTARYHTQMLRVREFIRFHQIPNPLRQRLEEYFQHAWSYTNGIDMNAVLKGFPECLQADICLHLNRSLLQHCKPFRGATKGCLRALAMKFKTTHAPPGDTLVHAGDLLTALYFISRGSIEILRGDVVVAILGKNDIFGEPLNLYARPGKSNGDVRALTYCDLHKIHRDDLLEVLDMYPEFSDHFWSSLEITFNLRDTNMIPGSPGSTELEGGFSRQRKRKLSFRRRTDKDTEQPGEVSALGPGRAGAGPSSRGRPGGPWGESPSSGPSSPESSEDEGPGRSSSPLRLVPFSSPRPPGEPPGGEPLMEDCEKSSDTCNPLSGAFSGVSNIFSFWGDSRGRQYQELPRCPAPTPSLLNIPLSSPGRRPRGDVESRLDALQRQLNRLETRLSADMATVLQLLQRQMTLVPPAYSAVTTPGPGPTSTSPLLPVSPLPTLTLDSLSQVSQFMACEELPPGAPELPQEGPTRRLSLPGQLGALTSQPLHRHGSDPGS

Structure (SMILES) | hERG current change (%, negative = inhibition) at 10uM [%]
COc1cccc(CN2CCN(CCCc3ccccc3)C(CCO)C2)c1O (stereo not drawn) | -72.4
O=C(O)CCCC(=O)N1N=C(c2c(-c3ccccc3)c3cc(Cl)ccc3[nH]c2=O)CC1c1cccs1 (stereo not drawn) | 23.2
Nc1ncnc2c1ncn2CCOc1ccccc1 | 5.18
CCn1cc(C(=O)NCCCN2CCCC(C)C2)c(=O)c2cc(S(=O)(=O)N(C)C3CCCCC3)ccc21 (stereo not drawn) | -80.1
CC(CN1CCC(O)CC1)c1ccccc1 (stereo not drawn) | 10.6
COCCNC(=O)CN1CCC(NC(=O)Nc2ccccc2)CC1 | -8.21
CC(C)CNC(=O)COC(=O)c1c2c(nc3ccccc13)CCC2 | 4.12
Cc1ccc(CNc2ncc(-c3ccc4c(c3)OCO4)n2C)cc1.O=C(O)C(=O)O | -59
CC(C)(C)N1CC(OC(N)=O)C1 | 21
O=C(Nc1cccc(F)c1)C1CCN(C(=O)c2ccc(Br)cc2)CC1 | -65.1
CCOC(=O)C1=C(CN2CCc3ccccc32)NC(=O)NC1c1cccc([N+](=O)[O-])c1 (stereo not drawn) | -7.46
Cc1ccc(OCCN2CCNCC2)c([N+](=O)[O-])c1.O=C(O)C(=O)O | -5.84
C[C@@H](NC(=O)[C@@H]1Cc2ccccc2CN1)C(=O)Nc1ccc2c(c1)OCCO2 | 3.19
CCOC(=O)CSc1nc2sc3c(c2c(=O)n1-c1ccc(OCC)cc1)CCN(C)C3 | -53.9
COc1cc(Br)cc(Br)c1OCC(=O)N/N=C/c1c(C)n(C)n(-c2ccccc2)c1=O | -23.1
Cn1c(=O)[nH]c(=O)c2c1nc(SCC(=O)O)n2CCCc1ccccc1 | 3.89
COc1ccc(N2CCN(C(=O)CCc3nc(-c4ccc(C)cc4)no3)CC2)cc1 | -14.1
CCOC(=O)C1(CCCc2ccccc2)CCN(C(=O)c2cc(C)nn2CC)CC1 | -57.8
Cc1cccc(N(CC(=O)NC2CCCC2)C(=O)c2csnn2)c1C | 19.5
CCCCCC/C=C/c1ccc([C@H]2[C@H]3C=CC[C@@H](C)[C@@H]3C(=O)N2Cc2ccccc2)c(F)c1 | 4.76
CCOC(=O)Nc1ccc(S(=O)(=O)N2CCOCC2)cc1 | 6.38
Cc1cc(C)c2[nH]c(=O)c(CN(CC3CCCO3)C(=S)NCc3ccco3)cc2c1 (stereo not drawn) | -4.81
O=C(C1CCCN(S(=O)(=O)c2ccc([N+](=O)[O-])cc2)C1)N1CCCCC1 (stereo not drawn) | -62

Structure (SMILES) | hERG current change (%, negative = inhibition) at 10uM [%]
N/C(=N\OC(=O)c1cccnc1)c1ccc(Cl)cc1Cl | 12.7
CC(=O)N1CCN(C(=O)CNC(=O)c2ccc(Br)o2)CC1 | 22.2
COc1ccccc1/C=C1\SC(=O)N(CC(=O)NCCCn2ccnc2)C1=O | -3.76
Cc1ccc(CN2C(=O)CCC2C(=O)NCCc2ccccc2)cc1 (stereo not drawn) | 7.99
CCc1nc2ccccc2n1Cc1ccc(F)cc1 | -0.73
CCC(=O)Nc1ccc2c(c1)nc(CCN1CCN(c3ccccc3)CC1)n2C | -33.5
CC(=O)NS(=O)(=O)c1ccc(NC(=S)NC(=O)c2ccco2)cc1 | 2.54
COc1ccccc1N1CCN(C(=O)c2ccc(Cl)c(S(=O)(=O)NCc3ccco3)c2)CC1 | -14.2
CCN1CCN(CCOCCOc2ccccc2-c2ccccc2)CC1.O=C(O)C(=O)O | -35.6
CCn1ncc(Br)c1C(=O)NC(C)c1ccccc1 (stereo not drawn) | 3.91
CCOC(=O)c1sc(NC(=O)CN2CCN(c3ccc(OC)cc3)CC2)nc1C | -20.6
Cl.c1ccc(CNc2nc(NCc3ccccc3)c3ccccc3n2)cc1 | 2.65
CCCCCCCCCCOC(=O)Cn1c(COc2ccccc2C)[n+](C)c2ccccc21.[Cl-] | -72.5
CCOC(=O)c1[nH]c(C)c(C(=O)N2CCN(c3cccc(Cl)c3)CC2)c1C | -13.8
CCS(=O)(=O)N1CCN(Cc2nc3ccccc3c(=O)[nH]2)CC1 | -12.9
CCOC(=O)N1CCC(NC(=O)CC(NS(=O)(=O)c2ccc(C)cc2)c2ccco2)CC1 (stereo not drawn) | -7.75
CCOC(=O)CCC(=O)c1c(C)oc2ccc(OC)cc12 | -57.2
Cc1ccc2nc(NCC(=O)O)nc(-c3ccccc3)c2c1 | 4.48
CN(C)C(=O)COC(=O)[C@H](Cc1ccccc1)NC(=O)c1ccco1 | 7.23
Cc1ccccc1OCC(=O)NNC(=O)C1CCN(c2ncnc3sc(C)c(C)c23)CC1 | -19.3
Cc1ccc(-c2csc(NC(=O)CSc3nc(C)cc(=O)[nH]3)n2)cc1 | 1.07
COc1ccc(F)cc1CN1CCN(C(=O)CCC(=O)Nc2nnc(C3CCCCC3)s2)CC1 | -6.04
COc1ccc(-c2noc(CCC(=O)Nc3cc(OC)ccc3OC)n2)cc1 | -14.7

Structure (SMILES) | hERG current change (%, negative = inhibition) at 10uM [%]
O=C(NCCCC1CCCC1)C1CCC(=O)N(Cc2ccccc2F)C1 (stereo not drawn) | -9.03
O=C(c1cccc(S(=O)(=O)N2CCCCC2)c1)N1CCN(S(=O)(=O)c2ccc(F)cc2)CC1 | -40.6
O=C(CCc1nc2ccccc2c(=O)[nH]1)N1CCN(c2ccc(F)cc2)CC1 | -68
CCN(CCn1cccn1)Cc1cn[nH]c1-c1ccc(-c2ccccc2)cc1 | 9.21
COc1ccc2cc(CN(Cc3cccs3)Cc3nnnn3Cc3ccccc3)c(=O)[nH]c2c1 | -11.3
N=c1c2ccccc2nc2n1CCCCCCCCCCC2 | -62
Cc1c[n+]([O-])n(-c2ccc(C(=O)O)cc2)n1 | 0.473
CCOC(=O)C1CCCN(S(=O)(=O)c2ccc(Br)c(OC)c2)C1 (stereo not drawn) | -14.3
COc1cc(C)c(NC(=S)Nc2cccc(Cl)c2C)cc1OC | 11.1
CC1(C)CC(=O)C2=C(C1)NC(=O)NC2c1ccc(Cl)cc1 (stereo not drawn) | 17.3
COc1ccc(Nc2nc(N)nc(CN3CCN(c4ccc(F)cc4)CC3)n2)cc1 | -69.5
Cc1nnc(NC2=NCCC2)o1 | 3.71
O=C(CN1CCN(c2ccccc2)CC1)Nc1ccc2c(c1)OCCO2 | 5.46
COc1ccc(N2CCN(C(=O)c3ccc(C)cc3)CC2)c([N+](=O)[O-])c1 | -62.9
CN(c1ccc(C(=O)NCCSCc2c(F)cccc2Cl)cc1)S(C)(=O)=O | 1.6
Fc1cccc(NCCc2c[nH]c3ccccc23)n1 | 11.3
Nc1c(C(=O)NCc2ccco2)nnn1-c1ccccc1 | 2.52
CCC(=O)c1ccc(OCC(=O)OCC(=O)c2c(N)n(C)c(=O)n(C)c2=O)cc1 | 5.93
CN(C(=O)COC(=O)C12CC3CC(CC(Cl)(C3)C1)C2)C1(C#N)CCCCC1 | -53.5
CC(C)(C)c1nnc(NC(=O)CCS(=O)(=O)c2ccccc2)s1 | 5.03
CC(OCC(O)CN(C)Cc1nc2ccccc2c(=O)[nH]1)c1ccc(Cl)cc1 (stereo not drawn) | -34
O=C(CN1CCN(Cc2ccccc2)CC1)Nc1ccccc1 | -26.9
O=C(NCc1ccco1)c1cc2sccc2n1Cc1ccccc1 | -15.7

Structure (SMILES) | hERG current change (%, negative = inhibition) at 10uM [%]
COc1ccc(N2C(=O)c3ccccc3NC2c2ccc(OC)c(CSc3ccccn3)c2)cc1 (stereo not drawn) | 2.62
CCCc1cc(NCCN(C)C)n2c(nc3ccccc32)c1C#N | -7.73
CC(C)n1c(NCc2cccs2)nc2ccccc21 | -12.6
COc1ccc2c(C)cc(SC3CCOC3=O)nc2c1 (stereo not drawn) | -0.712
COc1ccc(-c2cc(C(F)(F)F)c3c(N)c(C(=O)NCCSC)sc3n2)cc1 | -10.7
Cc1ccc(S(=O)(=O)N(C)C)cc1NC(=O)COC(=O)Cc1cccs1 | -74.5
O=C(c1cc(COc2c(F)cccc2F)on1)N1CCN(C2CCCCC2)C(=O)C1 | -17.5
O=C(Cn1cnc2c(NC(=O)OCc3ccccc3)ncnc21)NCCN1CCOCC1 | 1.26
Cc1nc2cc(-c3cccc(F)c3)nn2c(C)c1CCC(=O)NC(C)CCc1ccco1 (stereo not drawn) | -70.6
Cc1cc(C)c(OCCCCCNCCO)c(C)c1 | -5.77
Cn1c(=O)[nH]c(=O)c2c1nc(N1CCCC1)n2CCCSc1nc2ccccc2o1 | -25.4
CCOC(=O)CN1CCC(c2ccccc2)CC1 | -2.19
N/C(=N\OC(=O)c1ccc([N+](=O)[O-])cc1)c1cccnc1 | -10.7
Cn1c(CCN2CCCCC2)nc2cc(NC(=O)Nc3ccccc3)ccc21 | -28
Cc1ccc(C(=O)CCC(=O)N2CCN(C(=O)c3ccco3)CC2)cc1 | -56.2
Nc1nc(CN2CCN(C(c3ccccc3)c3ccccc3)CC2)nc(Nc2ccccc2)n1 | -18.4
N/C(=N\OC(=O)COc1ccc(Cl)cc1Br)c1cccnc1 | -8.3
CCOc1ncccc1C(=O)Nc1cc(S(=O)(=O)N2CCCCC2)ccc1OC | -8.23
CCOc1ccccc1NC(=O)c1cc(SC)ccc1Cl | 50.4
CCN(C(=O)CSc1nc2cc(Cl)ccc2c(=O)n1Cc1ccco1)C1CCS(=O)(=O)C1 (stereo not drawn) | -74.7
NS(=O)(=O)c1ccc(NC(=O)CSc2nnc(C3CC3)n2C2CC2)cc1 | 22
